ELG1 genotoxic = inducers of genotoxicity in HEK293T ELG1-luciferase cells; 1.3% of 330,000 active; HEK293T ELG1-luciferase reporter, luminescence, 16 h; Potency, µM (titrated, usually from 46 µM), without a hit: top-dose activity change, positive = activation, hits mostly activators; note: % of control where 0% means no effect; nearly all actives have a fitted effect of over 60% in size
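ELG1-luciferase HEK293T cells, 2,000/well; compound pinned in; 16 hr, 37 °C, 5% CO2; ONE-Glo, 30 min RT; luminescence on CCD imager.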
NPC1 prom act = activates the NPC1 promoter. Huh7 NPC1 promoter luciferase reporter, 24 h. Potency, µM (series often up to 9.22 µM), for the others: at the top dose activation, usual class: activators. 2.4% of 320,000 active; note: % of control where 0% means no effect; nearly all actives have a fitted effect of over 60% in size
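In 1536-well qHTS, Huh7 cells harboring an NPC1 promoter–luciferase construct received compound for 24 h; activation was quantified by luminescence following luciferase reagent addition.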
Rab9 prom act = Rab9 promoter activation | Huh7 Rab9 promoter-luciferase reporter, luminescence, 24 h | Potency, µM (titrated, usually from 9.22 µM), inactives show top-dose activation, negative = inhibition, hits mostly activators | AID 485297 | 2.8% of 320,000 active; note: % of control where 0% means no effect; nearly all actives have a fitted effect of over 60% in size
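Huh7 reporter line, Rab9 promoter upstream of luciferase. Compound exposure 24 h at 37 °C in reduced-serum medium with 10% FBS. Read-out: luminescence.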
ELG1 DNA repair = blocks ELG1-dependent DNA repair in HEK293T cells. HEK293T ELG1-luciferase reporter, luminescence, 16 h; DNA damage induced by 5-fluorouridine. Potency, µM (doses to about 46.1 µM), inactives show at the top dose activity change, negative = inhibition, hits mostly inhibitors. 2.3% of 330,000 active. AID 504467; note: % is set by controls: 0 for no effect and ±100 for the full control effect; nearly all actives have a fitted effect of over 55% in size
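Reporter activity after DNA damage by 5-fluorouridine is monitored. Compound-treated cells incubate 16 hr at 37 °C, then ONE-Glo is added for 30 min before luminescence reading.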
FLuc modulator = inhibits or activates purified firefly luciferase, miR-21 counter-screen. purified FLuc, Km substrates, luminescence inhibition. P08659. 6.9% of 360,000 active. AID 588342. Potency, µM (titrated, usually from 57.5 µM), for the others: top-dose activity change, negative = inhibition, actives largely listed as inhibitors;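 note: plate controls were vehicle for no effect and reference inhibitor for full effect; nearly all actives have a fitted effect of over 55% in size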
Target sequence (P08659 whole entry, looked up): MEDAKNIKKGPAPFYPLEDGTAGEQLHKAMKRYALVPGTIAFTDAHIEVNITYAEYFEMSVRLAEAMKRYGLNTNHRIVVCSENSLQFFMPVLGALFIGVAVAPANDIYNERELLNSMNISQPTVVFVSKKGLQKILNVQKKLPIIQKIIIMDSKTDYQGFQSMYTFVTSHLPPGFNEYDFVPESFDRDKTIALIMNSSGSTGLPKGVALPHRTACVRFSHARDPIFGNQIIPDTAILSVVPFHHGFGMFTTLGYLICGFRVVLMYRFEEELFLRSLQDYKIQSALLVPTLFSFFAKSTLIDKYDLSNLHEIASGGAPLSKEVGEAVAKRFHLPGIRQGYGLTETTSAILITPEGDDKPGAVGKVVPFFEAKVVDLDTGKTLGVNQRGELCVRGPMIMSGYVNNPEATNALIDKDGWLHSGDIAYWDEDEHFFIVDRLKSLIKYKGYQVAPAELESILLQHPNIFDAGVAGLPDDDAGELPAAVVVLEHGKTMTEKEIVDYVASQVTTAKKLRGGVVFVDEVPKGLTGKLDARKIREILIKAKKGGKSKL
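Purified P. pyralis luciferase (10nM final) with 10uM D-luciferin and 10uM ATP (Km levels) in 50mM Tris acetate pH 7.5, 10mM Mg acetate, 0.01% Tween-20, 0.05% BSA; qHTS 6-point titration, ~60 µM downward; luminescence read.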
SMN2 splice enh = increases expression of the SMN2 splice variant | 2.8% of 210,000 active | AID 1458 | Potency, µM (doses to about 46.1 µM), for the others: top-dose activity change, positive = activation, hits mostly activators | HEK293 SMN2-luciferase splicing reporter, luminescence, 30-36 h; note: % of control where 0% means no effect; nearly all actives have a fitted effect of over 55% in size
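HEK293 cells carry an SMN2 […]–luciferase reporter in which exon 7 inclusion puts luciferase in frame. Cells were plated 10-12 h before compound addition, then incubated 30-36 h at 37C. ONE-Glo luminescence was read; sodium butyrate at 4.5 mM final served as control.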
* hit, by the source's call; ? = inconclusive; nt = no result given; [ ] = remark or other dose. Only some compounds are listed: those with a hit (about 9.3% of all), similar ones and a draw of the others. Calls come from the whole dose curve; as a rule, active = well fitted curve in the direction sought with a large enough effect; inconclusive = small, poorly fitted or top-dose-only effect, or another doubt; inactive = no such curve, though single readings can be large; an effect the other way counts as inactive or inconclusive. Potency is the fitted concentration of half-maximal effect.

SMILES	ELG1 genotoxic	NPC1 prom act	Rab9 prom act	ELG1 DNA repair	FLuc modulator	SMN2 splice enh
COC(=O)c1sc(NC(=O)c2c(-c3ccccc3)noc2C)nc1C	2%	1%	-2%	-6%	?	nt
CC1CC(C)CN(c2ncnc3c2cnn3-c2ccc(Cl)cc2)C1 (configuration not stated)	?	2µM*	0.71µM*	?	2.1µM*	-81%
CCOC(=O)/C(C#N)=C/c1c(N2CCN(c3ccccc3)CC2)nc2c(C)cccn2c1=O	1%	2%	-1%	-16%	0%	nt
COC(=O)C1C(=O)c2c(C)noc2CC1(C)C (configuration not stated)	9%	2%	0%	9%	-2%	nt
CCN(CC(=O)Nc1ccc(NC(C)=O)cc1)C(=O)c1ccc2c(c1)S(=O)(=O)N=C1CCCCCN12	-10%	0%	-1%	8%	11µM*	nt
Cc1ccc(NC(=O)c2cc3ccccc3oc2=N)cc1	?	0.45µM*	0.71µM*	?	0.19µM*	nt
O=C(CNC(=O)c1ccccc1F)OCc1nc2ccccc2s1	14%	-2%	4%	?	17µM*	15%
O=C1NC(=Nc2cccnc2)S/C1=C/c1ccc(F)cc1	3%	-4%	-6%	15%	11µM*	nt
Cc1ccc(NC(=O)CCc2c(C)nc3nc(C)nn3c2C)c(Cl)c1	nt	nt	nt	nt	-2%	-9%
Cc1ccccc1OCC(O)CN1CCN(CCN2C(=O)c3cccc4cccc(c34)C2=O)CC1 (configuration not stated)	-5%	-4%	-3%	23µM*	-2%	14%
Cc1ccc(NC(=O)CSC2=C(C#N)C(c3ccco3)C3=C(CCCC3=O)N2)cc1 (configuration not stated)	-9%	-3%	6%	?	4%	-10%
Cc1cc(=O)n2[nH]c(-c3ccc(F)cc3)nc2n1	?	19%	3%	?	12µM*	11%
C=CCNC(=O)c1onc(CSc2ccc(F)cc2)c1C(=O)NCC=C	-1%	0%	2%	28%	3%	nt
CCC(=O)c1ccc(O)cc1	2%	-2%	-2%	-5%	5%	-17%
O=C(NCCCN1CCOCC1)c1cc(Cl)ccc1[N+](=O)[O-]	0%	1%	0%	-4%	7%	-8%
N/C(=N\OC(=O)c1cc([N+](=O)[O-])ccc1Cl)c1ccccn1	7%	3%	-13%	?	24µM*	nt
COC(=O)c1ccc(C(/C=C/[C@@H](C)C(=O)N(C)Cc2ccccc2)NC(=O)OCc2ccccc2)cc1 (some centres not stated)	nt	nt	nt	nt	nt	1%
O=C(Nc1ccc(-c2noc(-c3ccccc3F)n2)cc1)c1cccs1	?	?	1.6µM*	?	?	14µM*
Oc1ccccc1C1=NN(c2ccccc2)C(c2ccc(F)cc2)C1 (configuration not stated)	-5%	1%	2%	-13%	-4%	nt
c1ccc2c(CN3CCN(Cc4c[nH]c5ccccc45)CC3)c[nH]c2c1	nt	nt	nt	nt	nt	1%[9.22 µM]
COc1ccc(-n2cnnc2SCC(=O)c2cc(C)n(Cc3cccs3)c2C)cc1	-4%	1%	-1%	-7%	?	6%
O=C(C1=C[C@@H](c2csc3ccccc23)C[C@@H](OCc2ccc(CO)cc2)O1)N1CCN(Cc2ccccc2)CC1	-9%	0%	-7%	?	1%	nt
Brc1ccc(-c2csc(/N=C/N3CCOCC3)n2)cc1	18µM*	?	?	?	15µM*	9%
Fc1ccc(CSc2ncnc3scc(-c4ccccc4)c23)cc1	4%	-2%	1%	-1%	0%	-3%[1.84 µM]
Cc1cc(OCC(=O)Nc2cccc(S(=O)(=O)NC3=NCCCCC3)c2)ccc1Cl	-5%	0%	0%	-17%	17µM*	-14%
SMILES	ELG1 genotoxic	NPC1 prom act	Rab9 prom act	ELG1 DNA repair	FLuc modulator	SMN2 splice enh
O=C1CCCC/C1=C\Nc1ccc(O)cc1	?	11%	15%	?	?	?
COCCN(CC(=O)Nc1cccc(C)c1C)C(=O)c1oc2ccccc2c1C	-3%	nt	nt	?	nt	nt
Cc1snc2sc(C(=O)c3ccc(Br)cc3)c(N)c12	12µM*	2.8µM*	4µM*	?	-25%	?
O=C(CSc1ncnc2c1nnn2-c1ccc(F)cc1)NCc1ccco1	0%	-4%	-3%	?	-16%	-10%
O=C(N/N=C/c1ccccc1Cl)c1ccc(F)cc1	?	2.2µM*	2.5µM*	?	2.7µM*	12%
CCN(CC)S(=O)(=O)c1ccc(C(=O)N2CCN(c3ncccn3)CC2)cc1	2%	2%	6%	?	2%	nt
CC(NC(=O)c1ccco1)C(=O)N1CCN(S(=O)(=O)c2ccccc2C#N)CC1 (configuration not stated)	2%	-3%	-1%	15%	-1%	nt
Cc1cc(-c2ccc(Br)cc2)n[nH]1	?	?	?	?	19µM*	?
Cc1nc(-c2ccccc2)nc2sc(C(=O)c3ccc(F)cc3)c(N)c12	6%	3%	-4%	-1%	5%	nt
Cc1nc2ccccn2c1C(=O)N/N=C/c1cc(C)n(-c2ccc(Br)cc2)c1C	-1%	-4%	-1%	?	12µM*	-46%
CCCCn1c(N)c(N(CCC(C)C)C(=O)CSc2nnc(Nc3ccccc3)s2)c(=O)[nH]c1=O	7%	0%	1%	?	24µM*	12%
O=c1oc2cc(Br)ccc2n1CSC1=NCCS1	2%	2%	-8%	?	?	-13%
O=C(Nc1ccc2c(c1)N(S(=O)(=O)c1cccs1)CCC2)c1c(F)cccc1F	4%	-1%	-5%	?	1%	nt
O=C(CSc1nnnn1-c1ccccc1)CC(=O)Nc1ccc(Cl)cc1	-16%	9%	7%	16µM*	-15%	-48%
Cc1cc(C(=O)CSc2nc3ccc(Cl)cc3[nH]2)c(C)n1CC1CCCO1 (configuration not stated)	-8%	-2%	-4%	23µM*	?	-82%
Cc1onc(-c2ccccc2)c1C(=O)N(Cc1ccco1)Cc1cccs1	-3%	-4%	-4%	-8%	-8%	-15%
